The source of these data is PubChem BioAssay AID488850 (National Center for Advancing Translational Sciences (NCATS), 2010).

Molecules are shown by their SMILES. Inconclusive results are not listed. Calls of active or inactive are those of the source. Calls come from the whole dose curve; as a rule, active = well fitted activation curve with a large enough effect; inconclusive = small, poorly fitted or top-dose-only effect; inactive = flat fitted curve, though single readings scatter.

Sequence of Lysosomal acid glucosylceramidase (Homo sapiens) (P04062 whole entry N409S): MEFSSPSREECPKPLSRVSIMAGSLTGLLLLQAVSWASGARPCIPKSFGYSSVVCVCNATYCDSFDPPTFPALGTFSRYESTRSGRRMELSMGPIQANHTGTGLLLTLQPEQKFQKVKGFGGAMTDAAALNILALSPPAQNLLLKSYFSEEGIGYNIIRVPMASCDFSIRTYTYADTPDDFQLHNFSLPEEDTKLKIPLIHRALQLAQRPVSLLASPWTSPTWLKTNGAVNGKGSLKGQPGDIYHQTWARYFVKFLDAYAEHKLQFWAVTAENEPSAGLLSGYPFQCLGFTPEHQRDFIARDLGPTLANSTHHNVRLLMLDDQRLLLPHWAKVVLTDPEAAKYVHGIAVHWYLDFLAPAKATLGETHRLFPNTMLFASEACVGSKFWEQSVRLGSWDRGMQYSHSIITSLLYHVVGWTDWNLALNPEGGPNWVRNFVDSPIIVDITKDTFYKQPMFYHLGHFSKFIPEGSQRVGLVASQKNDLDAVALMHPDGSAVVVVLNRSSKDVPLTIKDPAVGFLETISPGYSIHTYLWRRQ

The test addresses Lysosomal acid glucosylceramidase (Homo sapiens) (UniProt P04062). Put plainly: qHTS Assay for Inhibitors and Activators of N370S glucocerebrosidase as a Potential Chaperone Treatment of Gaucher Disease: Purified N370S Glucocerebrosidase Confirmation for Probe SAR. The conditions noted are these: purified N370S GC, 4MU-glucoside fluorescence, 40 min; series mostly up to 57.5 µM. From the text:
NIH Chemical Genomics Center [NCGC] NIH Molecular Libraries Probe Production Centers Network [MLPCN] MLPCN Grant: MH086442-01 Assay Submitter (PI): Wei Zheng Glucocerebrosidase (GC) catalyzes the hydrolysis of beta-glucocerebroside to glucose and ceramide in lysosomes. Mutations in the glucocerebrosidase gene result in Gaucher disease, an autosomal recessive lysosomal storage disorder. Many of the mutations encountered in patients with Gaucher disease are missense alterations that may cause misfolding, decreased stability and/or mistrafficking of this lysosomal protein. […] These inhibitors include iminosugar analogs and three non-iminosugar inhibitors identified from a previous HTS of 62,000 compounds with the wild type recombinant enzyme. However, the enhancement of enzyme activity by the chaperone action of an enzyme inhibitor must be balanced against the direct inhibition of the enzyme. An enzyme activator could also function as a chaperone by binding to the enzyme and helping to correct its misfolding and mistrafficking. While activators for GC have not yet been identified, they may have better therapeutic potential than inhibitors. Therefore the discovery and development of chemical activators may provide a new strategy for the chaperone therapy. We have optimized a new assay using N370S mutant GC derived from the spleen of a Gaucher patient. […] In addition, the MLPCN compound library has expanded, which increases the chance of finding new and better probes. This assay characterizes compound activity using purified mutant enzyme instead of tissue homogenate. Compound activity differences may be due to the absence of endogenous cofactors found in tissue homogenate.
NCGC Assay Protocol Summary: This is a fluorogenic enzyme assay with 4-methylumbelliferyl-beta-D-glucopyranoside as the substrate and purified N370S glucocerebrosidase as the enzyme preparation. Upon the hydrolysis of this fluorogenic substrate, the resulting product, […] which can be detected by a standard fluorescence plate reader. Data were normalized to the controls for basal activity (without enzyme) and 100% activity (with enzyme). The AC50 values were determined from concentration-response data modeled with the standard Hill equation. Assay buffer: 50 mM citric acid (titrated with potassium phosphate to pH 5.0), 100 mM potassium chloride, 10 mM sodium chloride, 1 mM magnesium chloride, 0.01% Tween-20. 1536-well assay protocol: (1) Add 2 ul/well of glucocerebrosidase enzyme solution (5 nM final) (2) Add 23 nL compounds in DMSO solution. The final titration was 0.5 nM to 58 uM. (3) Add 2 ul of substrate (1 mM final) (4) Incubate at 37C for 40 min. (5) Add 2 ul stop solution (1M NaOH and 1M Glycine mixture, pH 10) (6) Detect the assay plate in a ViewLux plate reader (PerkinElmer) with Ex=365 nm and Em=440nm. Keywords: Glucocerebrosidase, beta-glucosidase, Gaucher Disease, pharmacological chaperone, chaperone therapy, high throughput screening, glucocerebrosidase inhibitor, MLSMR, MLSCN, NIH Roadmap, qHTS and NCGC
Take `Cc1cc(C)n2ncc(C(=O)Nc3ccc(C(F)(F)F)cc3)c2n1`: the Potency was 13 µM (active).

As for `Cc1cc(C)n2ncc(C(=O)Nc3ccc(C)c(C)c3)c2n1`, the Potency was 7.3 µM (active).

In the case of `Cc1ccc(NC(=O)c2cnn3c(C)cc(C)nc23)c(C)c1`, the Potency is 23.1 µM (active).

With `Cc1cc(C)n2ncc(C(=O)Nc3cccc(C#N)c3)c2n1`, the Potency result is “inactive”.

`CCc1ccc(NC(=O)c2cnn3c(C)cc(C)nc23)cc1`: the Potency was 16.3 µM (active).

In the case of `Cc1cc(C)n2ncc(C(=O)Nc3ccc(Br)cc3)c2n1`, the Potency is 16.3 µM (active).

Consider `O=C(Nc1ccccc1Sc1ccccc1)c1cnn2c1NC(=C1CC1)C=C2C(F)F`, for which the Potency is 16.3 µM (active).

For the compound `Cc1cc(C)n2ncc(C(=O)NC3CCC(C(C)(C)C)CC3)c2n1` (stereo unspecified), the Potency is 7.3 µM (active).

As to `Cc1cc(C)n2ncc(C(=O)Nc3ccccc3)c2n1`, the Potency is 9.19 µM (active).

As for `COc1ccc(NC(=O)c2cnn3c(C)cc(C)nc23)cc1Cl`, the Potency is 25.9 µM (active).

On to `CC(=O)c1ccc(NC(=O)c2cnn3c(C)cc(C)nc23)cc1`, for which the Potency result was “inactive”.

On to `Cc1cc(C)n2ncc(C(=O)Nc3cccc(C(F)(F)F)c3)c2n1`, for which the Potency was 20.6 µM (active).

In the case of `Cc1ccc(NC(=O)c2cnn3c(C)cc(C)nc23)cc1`, the Potency was 16.3 µM (active).

Take `Cc1cc(C)n2ncc(C(=O)Nc3ccccc3C)c2n1`: the Potency was 13 µM (active).

With `O=C(Nc1cnn(Cc2ccc(F)cc2)c1)c1cnn2c(C(F)F)cc(-c3ccccc3)nc12`, the Potency is 10.3 µM (active).

With `Cc1cccc(NC(=O)c2cnn3c(C)cc(C)nc23)c1`, the Potency was 18.3 µM (active).

On to `Cc1cc(C)n2ncc(C(=O)Nc3ccc4c(c3)OCO4)c2n1`, for which the Potency is 5.17 µM (active).

`Cc1cc(C)n2ncc(C(=O)NC3CCCCC3)c2n1`: the Potency was 11.6 µM (active).

For the compound `Cc1cc(C)n2ncc(C(=O)NCc3ccccc3)c2n1`, the Potency was 13 µM (active).

In the case of `Cc1cc(C)n2ncc(C(=O)Nc3ccc4c(c3)CCC4)c2n1`, the Potency is 11.6 µM (active).

In the case of `Cc1cc(C)n2ncc(C(=O)Nc3ccncc3)c2n1`, the Potency result is “inactive”.

Turning to `Cc1cc(C)n2ncc(C(=O)NCc3ccco3)c2n1`, the Potency was 20.6 µM (active).

Regarding `Cc1cc(C)n2ncc(C(=O)N3CCCC3)c2n1`, the Potency entry was “inactive”.

For the compound `COc1ccc(NC(=O)c2cnn3c(C)cc(C)nc23)cc1`, the Potency was 14.6 µM (active).

As for `C#Cc1ccc(NC(=O)c2cnn3c(C)cc(C)nc23)cc1`, the Potency is 6.51 µM (active).

Take `CC(=O)Nc1ccccc1NC(=O)c1cnn2c(C)cc(C)nc12`: the Potency entry is “inactive”.

`Cc1cc(C)n2ncc(C(=O)Nc3ccc(S(C)(=O)=O)cc3)c2n1`: the Potency entry was “inactive”.

On to `CNC(=O)c1cnn2c(C)cc(C)nc12`, for which the Potency result is “inactive”.

Consider `CC(=O)c1cccc(NC(=O)c2cnn3c(C)cc(C)nc23)c1`, for which the Potency was 20.6 µM (active).

For `Cc1cc(C)n2ncc(C(=O)Nc3ccc4c(c3)OCCO4)c2n1`, the Potency was 16.3 µM (active).

Regarding `COc1ccc(NC(=O)c2cnn3c(C)cc(C)nc23)cc1F`, the Potency was 5.8 µM (active).
